{
  "source": "PubChem BioAssay AID1053125",
  "about": "(Broad Institute, 2014)",
  "note": "Results with a measured potency or affinity are listed apart. Activity calls are given as the source filed them.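 The calls were made as follows: active = viability loss whose fitted half-maximal concentration is at most twice the top valid tested dose; inconclusive = flat curve with 30 to 70% loss, or poor fit; inactive = the rest.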",
  "data": [
    {"experiment": "viability loss in HepG2 liver cells – cell-based, ATP luminescence, cherry-pick, set 6, cytotoxicity control, dose response (AID 1053125);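 also: negative values mean loss of viability signal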", "details": "ATP luminescence (CellTiter-Glo), 72 h; series mostly up to 26 µM; activity change, negative = cytotoxicity: at the top concentration", "values": [
      {"compound": "O=c1[nH]c(=O)c2nc(-c3ccc(Cl)cc3)cnc2[nH]1", "activity change, negative = cytotoxicity": "-2.93% (inactive)"},
      {"compound": "COc1ccccc1C(=O)c1cc2ccc(O)cc2oc1=O", "activity change, negative = cytotoxicity": "-11% (inactive)"},
      {"compound": "Cc1nc(CCNC(=O)Cc2ccc(Cl)cc2)cs1", "activity change, negative = cytotoxicity": "-1.48% (inactive)"},
      {"compound": "CCc1cccc(C)c1NC(=S)NCc1ccc2c(c1)cc(C)n2C", "activity change, negative = cytotoxicity": "9.93% (inactive)"},
      {"compound": "CC1CC(C)CN(CCCNC(=O)CCC(=O)N2CC(C)Oc3ccccc32)C1", "note": "(centres undefined)", "activity change, negative = cytotoxicity": "-6.78% (inactive)"},
      {"compound": "CCOC(=O)C(NC(=O)c1ccccc1)(OCC1(CC)COC1)C(F)(F)F", "note": "(centres undefined)", "activity change, negative = cytotoxicity": "-2.01% (inactive)"},
      {"compound": "CCOCCCNc1c(CC)c(C)c(C#N)c2nc3ccccc3n12", "activity change, negative = cytotoxicity": "-11.8% (inactive)"},
      {"compound": "O=c1oc2cc(O)ccc2cc1S(=O)(=O)c1ccccc1", "activity change, negative = cytotoxicity": "-3.94% (inactive)"},
      {"compound": "Cc1oc(/N=C/c2ccc(O)cc2O)c(C#N)c1C", "activity change, negative = cytotoxicity": "-16.4% (inactive)"},
      {"compound": "CCOCCCNc1nc2nc3ccc(C)cn3c(=O)c2cc1C(=O)NCC1CCCO1", "note": "(centres undefined)", "activity change, negative = cytotoxicity": "-3.61% (inactive)"},
      {"compound": "CCOc1ccc2nc(NCCNC(=O)CC)c(C#N)cc2c1", "activity change, negative = cytotoxicity": "5.54% (inactive)"},
      {"compound": "CC(=O)c1sc(N/N=C\\c2ccc(N(C)C)cc2)nc1C", "activity change, negative = cytotoxicity": "-8.39% (inactive)"},
      {"compound": "COc1ccc(C(=O)Oc2cc(N)n(S(=O)(=O)c3ccccc3)n2)cc1", "activity change, negative = cytotoxicity": "-8.75% (inactive)"},
      {"compound": "C=Cc1ccc(Cn2c(C)c(C(=O)NCc3cccc(C)c3)sc2=O)cc1", "activity change, negative = cytotoxicity": "3.39% (inactive)"},
      {"compound": "CCOc1ccc(C2C(C#N)=C(N)Oc3cc(O)ccc32)cc1OCC", "note": "(centres undefined)", "activity change, negative = cytotoxicity": "10% (inactive)"},
      {"compound": "COCCCOc1cc(NCc2ccccc2)c2ncn(C(C)C)c2c1", "activity change, negative = cytotoxicity": "5.95% (inactive)"},
      {"compound": "O=c1oc2c(CN3CCN(CCO)CC3)c(O)ccc2cc1-c1ccccn1", "activity change, negative = cytotoxicity": "-7.38% (inactive)"},
      {"compound": "CC(=O)OC[C@@H]1CN(Cc2ccccc2)C[C@H](n2cnc3c(N(C)C(C)C)ncnc32)O1", "activity change, negative = cytotoxicity": "-6.77% (inactive)"},
      {"compound": "Cc1cc(C)nc(SCC(=O)Nc2ccc(S(=O)(=O)Nc3onc(C)c3C)cc2)n1", "activity change, negative = cytotoxicity": "-1.5% (inactive)"},
      {"compound": "COc1cc(/C=C(\\C#N)C(=O)NC(C)C)cc(Cl)c1O", "activity change, negative = cytotoxicity": "-4.17% (inactive)"},
      {"compound": "Cn1cccc1/C=N/NC(=O)c1sc2cc(Cl)ccc2c1Cl", "activity change, negative = cytotoxicity": "-8.71% (inactive)"},
      {"compound": "COCCn1c(=N)c(S(=O)(=O)c2ccc(F)cc2)cc2c(=O)n3ccccc3nc21", "activity change, negative = cytotoxicity": "-0.298% (inactive)"},
      {"compound": "COc1ccc(CCNC(=O)c2cc(S(=O)(=O)N3CCCCC3)c[nH]2)cc1OC", "activity change, negative = cytotoxicity": "-2.68% (inactive)"},
      {"compound": "CCN(CC)Cc1c(O)c(Cl)cc2c(C)cc(=O)oc12", "activity change, negative = cytotoxicity": "1.66% (inactive)"},
      {"compound": "Cc1cccn2c(=O)c3cc(C(=O)NCc4ccc(F)cc4)c(=N)n(CCCN4CCOCC4)c3nc12", "activity change, negative = cytotoxicity": "-7.84% (inactive)"},
      {"compound": "CCc1nc(SCC(=O)c2ccccc2)c2ccccc2n1", "activity change, negative = cytotoxicity": "-8.96% (inactive)"},
      {"compound": "COc1ccc(C2C(C#N)=C(N)Oc3cc(O)ccc32)cc1Cl", "note": "(centres undefined)", "activity change, negative = cytotoxicity": "-4.61% (inactive)"},
      {"compound": "O=C(C1=NN(c2ccccc2)C2C(=O)N(c3ccccc3)C(=O)C12)c1ccccc1", "note": "(centres undefined)", "activity change, negative = cytotoxicity": "16.3% (inactive)"},
      {"compound": "O=C(NCc1ccc(F)cc1)C1CCCN1C(=O)Nc1cccc(F)c1", "note": "(centres undefined)", "activity change, negative = cytotoxicity": "-3.92% (inactive)"},
      {"compound": "COc1ccc(C2C3=C(CC(C)(C)CC3=O)N(C)C3=C2C(=O)CC(C)(C)C3)cc1", "activity change, negative = cytotoxicity": "4.57% (inactive)"},
      {"compound": "Cc1cc(=O)oc2cc(OC(=O)c3cncc(Br)c3)ccc12", "activity change, negative = cytotoxicity": "4.96% (inactive)"},
      {"compound": "CCNc1nc2nc3ccc(C)cn3c(=O)c2cc1C(=O)NCC1CCCO1", "note": "(centres undefined)", "activity change, negative = cytotoxicity": "-17.4% (inactive)"},
      {"compound": "O=C(NCc1nnnn1-c1ccc(Cl)cc1)C1CC(=O)N(c2ccc(F)cc2)C1", "note": "(centres undefined)", "activity change, negative = cytotoxicity": "-2.53% (inactive)"},
      {"compound": "COc1ccccc1OCc1ccc(C(=O)N(C)c2ccccc2)o1", "activity change, negative = cytotoxicity": "3.98% (inactive)"}
    ]}
  ]
}
